In the supplement of paper PMC10037445:
Values joined by “and” are separate entries in the source; they are usually repeats but may differ in a detail not shown here. Equal entries are not always repeated. The full ranking holds about 2,900 compounds; the median of “NF-kB SEAP reporter activity, fold change vs agonist alone” is about 0.99, and the highest 2% start at about 2.6. The entries come from a sample that favours the highest values as a whole.

Assays:
[1] = system: RAW-Dual; test: NF-kB SEAP reporter activity, fold change vs agonist alone; higher = enhanced NF-kB activity; details: library stock concentration (final ~1000-fold dilution): 10 mM
Summary of the method: (§1)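 RAW-Dual macrophages were seeded in DMEM at 50,000 cells/well in 384-well plates, given 50 nL of library stock by pin tool, and given a PRR agonist 1 h later. Plates were held at 37 °C, 5% CO2 for 20 hours, after which supernatant was read for IRF by QuantiLuc luminescence and for NF-κB by QuantiBlue absorbance at 620 nm. Reporter activity is expressed as fold change over wells that received agonist alone. A well was called cytotoxic when IncuCyte confluency fell below 70% of agonist controls in both mask sets.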

[2] = system: RAW-Dual; test: NF-kB SEAP reporter activity, fold change vs agonist alone; cytotoxicity flag (confluency mask): not cytotoxic; higher = enhanced NF-kB activity
Summary of the method: as §1

[3] = system: RAW-Dual; test: NF-kB SEAP reporter activity, fold change vs agonist alone; cytotoxicity flag (confluency mask): cytotoxic (confluency <70% of control); higher = enhanced NF-kB activity
Summary of the method: as §1

[4] = cytotoxicity flag (confluency mask): not cytotoxic, agonist: Imiquimod (TLR7) […]
[5] = cytotoxicity flag (confluency mask): not cytotoxic, agonist: MPLA (TLR4) […]
[6] = agonist: ODN 1826 (TLR9) 0.5 ug/mL
[7] = agonist: Pam2CSK4 (TLR2/6) 0.1 ug/mL
[8] = agonist: Pam3CSK4 (TLR2/1) 0.1 ug/mL

CCN(CC)C(=O)Nc1ccc(OCC(O)CNC(C)(C)C)c(C(C)=O)c1.Cl (stereo not given)
NF-kB SEAP reporter activity [1, 4]: 2.4
NF-kB SEAP reporter activity [1, 5]: 2.24

Cl.N=c1ccn2c(n1)OC1C(O)C(CO)OC12 (stereo not given) (library stock concentration (final ~1000-fold dilution): 10 mM)
NF-kB SEAP reporter activity ([2]; agonist: LPS (TLR4) 0.1 ug/mL): 1.33
NF-kB SEAP reporter activity [2, 6]: 1.89
NF-kB SEAP reporter activity [2, 7]: 1.4
NF-kB SEAP reporter activity [2, 8]: 1.83

Cl.N=c1ccn2c(n1)OC1C(O)C(CO)OC12 (stereo not given)
NF-kB SEAP reporter activity [1, 4]: 1.8
NF-kB SEAP reporter activity [1, 5]: 1.42

Brc1ccc(CCCCn2ccnc2)cc1 (library stock concentration (final ~1000-fold dilution): 10 mM)
NF-kB SEAP reporter activity ([2]; agonist: LPS (TLR4) 0.1 ug/mL): 0.672 and 0.736
NF-kB SEAP reporter activity [2, 6]: 0.566 and 0.595
NF-kB SEAP reporter activity [2, 7]: 0.493 and 0.552
NF-kB SEAP reporter activity [2, 8]: 0.585 and 0.645

CN(C)C(=O)CCSC(SCCC(=O)O)c1cccc(C=Cc2ccc3ccc(Cl)cc3n2)c1 (stereo not given) (library stock concentration (final ~1000-fold dilution): 10 mM)
NF-kB SEAP reporter activity ([2]; agonist: LPS (TLR4) 0.1 ug/mL): 1.5
NF-kB SEAP reporter activity [2, 6]: 1.12
NF-kB SEAP reporter activity [2, 7]: 0.936
NF-kB SEAP reporter activity [2, 8]: 0.945

CN(C)C(=O)CCSC(SCCC(=O)O)c1cccc(C=Cc2ccc3ccc(Cl)cc3n2)c1 (stereo not given)
NF-kB SEAP reporter activity [1, 4]: 0.973
NF-kB SEAP reporter activity [1, 5]: 1.05

CNC(=O)c1ccccc1Nc1nc(Nc2ccc(N3CCOCC3)cc2OC)ncc1Cl (library stock concentration (final ~1000-fold dilution): 10 mM)
NF-kB SEAP reporter activity ([2]; agonist: LPS (TLR4) 0.1 ug/mL): 0.332
NF-kB SEAP reporter activity [2, 6]: 0.296
NF-kB SEAP reporter activity [2, 7]: 0.134
NF-kB SEAP reporter activity [2, 8]: 0.246

Cc1cc(N2CCOCC2)ccc1Nc1nc(NC2CCCCC2)c2nc[nH]c2n1 (library stock concentration (final ~1000-fold dilution): 10 mM)
NF-kB SEAP reporter activity ([2]; agonist: LPS (TLR4) 0.1 ug/mL): 1.44
NF-kB SEAP reporter activity [2, 6]: 0.814
NF-kB SEAP reporter activity [2, 7]: 1
NF-kB SEAP reporter activity [2, 8]: 0.926

Cc1cc(N2CCOCC2)cc2[nH]c(-c3c(NCC(O)c4cccc(Cl)c4)cc[nH]c3=O)nc12 (stereo not given) (library stock concentration (final ~1000-fold dilution): 10 mM)
NF-kB SEAP reporter activity ([2]; agonist: LPS (TLR4) 0.1 ug/mL): 0.682
NF-kB SEAP reporter activity [2, 6]: 3.16
NF-kB SEAP reporter activity [2, 7]: 0.436
NF-kB SEAP reporter activity [2, 8]: 0.595

Cc1cc(N2CCOCC2)ccc1Nc1nc(NC2CCCCC2)c2nc[nH]c2n1
NF-kB SEAP reporter activity [1, 4]: 0.925
NF-kB SEAP reporter activity [1, 5]: 1.04

CNC(=O)c1ccccc1Nc1nc(Nc2ccc(N3CCOCC3)cc2OC)ncc1Cl
NF-kB SEAP reporter activity [1, 4]: 0.466
NF-kB SEAP reporter activity [1, 5]: 0.594

Cc1cc(N2CCOCC2)cc2[nH]c(-c3c(NCC(O)c4cccc(Cl)c4)cc[nH]c3=O)nc12 (stereo not given)
NF-kB SEAP reporter activity [1, 4]: 2.06
NF-kB SEAP reporter activity [1, 5]: 0.802

Cl.NC12CC3CC(CC(C3)C1)C2 (library stock concentration (final ~1000-fold dilution): 10 mM)
NF-kB SEAP reporter activity ([2]; agonist: LPS (TLR4) 0.1 ug/mL): 1.03
NF-kB SEAP reporter activity [2, 6]: 0.798
NF-kB SEAP reporter activity [2, 7]: 0.873
NF-kB SEAP reporter activity [2, 8]: 1.02

Cl.NC12CC3CC(CC(C3)C1)C2
NF-kB SEAP reporter activity [1, 4]: 0.884
NF-kB SEAP reporter activity [1, 5]: 1.08

Nc1ccccc1NC(=O)c1ccc(CNc2nccc(-c3cccnc3)n2)cc1
NF-kB SEAP reporter activity ([1]; cytotoxicity flag (confluency mask): cytotoxic (confluency <70% of control), agonist: Imiquimod (TLR7) […]): 2.7
NF-kB SEAP reporter activity ([1]; cytotoxicity flag (confluency mask): cytotoxic (confluency <70% of control), agonist: MPLA (TLR4) […]): 2.58

Cc1ccc(NC(=O)c2ccc(CN3CCN(C)CC3)cc2)cc1Nc1nccc(-c2cccnc2)n1 (library stock concentration (final ~1000-fold dilution): 10 mM)
NF-kB SEAP reporter activity ([2]; agonist: LPS (TLR4) 0.1 ug/mL): 1.23
NF-kB SEAP reporter activity [2, 6]: 0.212
NF-kB SEAP reporter activity [2, 7]: 1.55
NF-kB SEAP reporter activity [2, 8]: 1.42

Cc1ccc(NC(=O)c2ccc(CN3CCN(C)CC3)cc2)cc1Nc1nccc(-c2cccnc2)n1
NF-kB SEAP reporter activity [1, 4]: 1.31
NF-kB SEAP reporter activity [1, 5]: 1.69

Nc1ccccc1NC(=O)c1ccc(CNC(=O)OCc2cccnc2)cc1
NF-kB SEAP reporter activity [1, 4]: 0.921
NF-kB SEAP reporter activity [1, 5]: 1.06

Nc1ccccc1NC(=O)c1ccc(CNc2nccc(-c3cccnc3)n2)cc1 (library stock concentration (final ~1000-fold dilution): 10 mM)
NF-kB SEAP reporter activity ([3]; agonist: LPS (TLR4) 0.1 ug/mL): 5.7
NF-kB SEAP reporter activity [3, 6]: 3.2
NF-kB SEAP reporter activity [3, 7]: 0.984
NF-kB SEAP reporter activity [3, 8]: 1.9

Nc1ccccc1NC(=O)c1ccc(CNC(=O)OCc2cccnc2)cc1 (library stock concentration (final ~1000-fold dilution): 10 mM)
NF-kB SEAP reporter activity ([2]; agonist: LPS (TLR4) 0.1 ug/mL): 1.22
NF-kB SEAP reporter activity [2, 6]: 1.02
NF-kB SEAP reporter activity [2, 7]: 1.07
NF-kB SEAP reporter activity [2, 8]: 1.14
